Nrf2 block: blocks Nrf2 signaling; Potency, µM (highest dose often 46 µM), hits mostly inhibitors; hit rate 2.1% among 360,000; A549 ARE-Fluc reporter, luciferase luminescence, 18-24 h; AID 504444; further: nearly all actives have a fitted effect of over 60% in size
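Nrf2 function is reported as luminescence of an ARE-controlled luciferase in A549 cells. Compounds were tested at several concentrations, and a CellTiter-Fluor read on the same wells flagged cytotoxicity.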
TGFb SMAD3 inh: blocks TGF-b signaling | hit rate 1.2% among 410,000 | AID 588855 | Potency, µM (highest dose often 46.1 µM), usual class: inhibitors | HepG2 CAGA-GFP TGF-b/SMAD3 reporter, GFP fluorescence, 18 h; TGF-beta stimulated, 500 pg/mL final; further: nearly all actives have a fitted effect of over 65% in size
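TGF-beta reporter screen: HEPG2 CAGA-GFP, 1% FBS, 500 pg/mL TGF-beta final, 18 h; per-cell GFP summed per well; curves fitted and categorized by class.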
A549 viability: kills or reduces viability of A549 cells in Nrf2 counter-screen; A549 ARE-Fluc cells, CellTiter-Fluor viability, 18-24 h; Potency, µM (titrated, usually from 46 µM), actives largely listed as inhibitors; hit rate 0.16% among 390,000
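Cytotoxicity counterscreen: CellTiter-Fluor fluorescence was measured in A549 ARE_Fluc cells after 18-24 h of compound exposure in a concentration series. The subsequent BugLite luminescent read reports ARE-luciferase activity.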
Nrf2 ARE act: activators of Nrf2 (ARE) signaling | Potency, µM (doses to about 46.1 µM), usual class: activators | AREc32 ARE-luciferase reporter (MCF7-derived line), luminescence, 24 h | hit rate 0.31% among 410,000 | AID 624171; further: nearly all actives have a fitted effect of over 65% in size
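Reporter line AREc32 (ARE-Fluc), seeded overnight in OPTI-MEM with 5% FBS; compound pin-transferred, 24 hr at 37 deg C, 5% CO2; luminescent read-out.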
HepG2 viability: counter-screen for TGF-b inhibitors: cytotoxicity in HepG2 cells; AID 588856; HepG2 CAGA-GFP viability, ATP luminescence, 18 h; hit rate 0.76% among 410,000; Potency, µM (top dose mostly 46.1 µM), hits mostly cytotoxic
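CellTiter-Glo luminescence gave cytotoxicity after 18 hours at 37 degrees C. The cells were HepG2 CAGA-GFP in 1% FBS DMEM, stimulated with 500 pg/mL TGF-beta after compound addition. %Activity was normalised to no-cell wells (complete cell-killing) and DMSO (no toxicity), and curves were fitted and classified.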
A number is an active result; - = inactive; ? = inconclusive; . = no result shown; ! = a repeat was not active; [ ] = dose if it differs, or a comment. Compounds with a hit are over-represented: about 3.6% of the library has one in this group of screens. The call rests on the fitted dose curve; in most records, active means well fitted curve in the direction sought with a large enough effect; inconclusive means small, poorly fitted or top-dose-only effect, or another doubt; inactive means no such curve, though single readings can be large; an effect the other way counts as inactive or inconclusive.

SMILES	Nrf2 block	TGFb SMAD3 inh	A549 viability	Nrf2 ARE act	HepG2 viability
CC1(Cc2cccc(F)c2)C(=O)Nc2ccc(S(=O)(=O)NC3CCCCC3)cc21 (stereo unspecified)	.	-	.	-	-
Cc1cc(SC2CCOC2=O)nc2ccccc12 (stereo unspecified)	-	-	-	-	-
COc1ccc(C(=O)CSc2nnc(CNC(=O)c3ccco3)n2C)cc1OC	-	-	-	-	-
CCOC(=O)c1cc(C(=O)c2cc(F)ccc2O)coc1=N	-	-	-	-	-
CCCCCCOc1ccc(/C(C)=N/NC2=NCCN2)cc1[N+](=O)[O-]	-	?	-	-	20µM
Nc1ncn(C(=S)Nc2ccccc2)n1	-	8.9µM	-	-	-
CCOc1ccc(NC(=O)NC(C)c2c(-n3cccc3)sc(C)c2C)cc1 (stereo unspecified)	20.6µM	.	-	-	-
N#Cc1nc(Nc2cccc3ccccc23)nc(NC2CCCC2)n1	18.4µM	.	-	.	.
O=C(NCC(=O)N(c1ccc(Cl)cc1)C(C(=O)NC1CCCC1)c1cccnc1)c1ccco1 (stereo unspecified)	-	-	-	-	-
CCc1ccc(-c2cc(C(F)(F)F)n3nc(C(=O)Nc4cnn(Cc5ccc(C)cc5)c4)cc3n2)s1	8.2µM	-	25.9µM	-	-
O=C1C=C(c2ccc(-c3ccccc3)cc2)C[C@@H](c2ccc(Cl)cc2)C1	-	-	-	-	-
Cc1ccc(CON=C2CCN(c3ncc(C(F)(F)F)cc3Cl)CC2)cc1	-	-	-	-	-
Cc1ccc(S(=O)(=O)N2CCCC2)cc1C(=O)N1CCN(Cc2ccccc2)CC1	-	-	-	-	-
Cc1cccc(C)c1NC(=O)CSc1nnc(NC(=O)C2CC2)s1	-	-	-	-	-
COc1ccc2c(n1)Sc1nc3ccccc3nc1N2	?	-	-	4.5µM	-
O=C(C1CCN(c2ncnc3c2nc2n3CCCCC2)CC1)N1CCN(c2ccc(F)cc2)CC1	18.4µM!	?	-	-	-
C=CC[n+]1c(-c2ccc(C)cc2)csc1Nc1c(C)n(C)n(-c2ccccc2)c1=O	-	-	-	-	-
Cc1cccc(Nc2nc(N)nc(CCl)n2)c1	-	?	-	14µM	-
COc1cc(OC)c2ccc(=O)oc2c1C(CCN1CCOCC1)c1ccc2c(c1)OCO2 (stereo unspecified)	-	-	?	-	-
COc1ccc(CN(C)C(=O)c2cccc(S(=O)(=O)N3CCCc4ccccc43)c2)c(OC)c1OC	23µM	?	?	-	-
CC1(c2ccc(OC(F)F)cc2)NC(=O)N(CC(=O)NC2CCCC2)C1=O (stereo unspecified)	-	-	-	-	-
c1ccc(Nc2nc(N3CCCCC3)nc(N3CCNCC3)n2)cc1	-	-	-	-	11µM
CC(C)c1ccc(/C=C2\NC(=S)N(Cc3cccnc3)C2=O)cc1	-	-	-	-	-
CCN1/C(=C/C(C)=C/c2sc3ccccc3[n+]2CC)Sc2ccccc21	8.2µM	4.5µM	21µM	-	-
Cc1cc(C)cc(OCC(=O)N2N=C(c3cccnc3)CC2(O)C(F)(F)F)c1 (stereo unspecified)	23µM	?	-	-[9.22 µM]	-
SMILES	Nrf2 block	TGFb SMAD3 inh	A549 viability	Nrf2 ARE act	HepG2 viability
Cc1ccc(O)c(NC(=O)c2cc(-c3ccccc3)on2)c1	-	-	-	-	-
CCSc1ccc2c(c1)N(CCCN1CCN(C)CC1)c1ccccc1S2	-	?	-	-	-
CCOc1ccc(NC(=S)N=Nc2c(O)[nH]c3ccccc23)cc1	?	7.9µM	-	-	8.9µM
C[C@]12CC(O)C3C(CCC4=CC(=O)CC[C@@]43C)C1CCC2c1csc(-c2ccccc2)n1 (stereo partly specified)	?	-	-	-	-
CC(C)c1ccc(OCCCCCN2CCOCC2)cc1	-	-	-	-	-
COc1ccc(C2C=C3CNS(=O)(=O)C3CC2OC(=O)c2ccc(C(F)(F)F)cc2)cc1 (stereo unspecified)	?	14.1µM	?	.	-
C#CCOCCOCCOCCNc1nc(N2CCN(C(=O)CCCCCCCCCCNC(=O)[C@H]([C@@H](C)CC)n3cc(CCCCN=C(N)N)nn3)CC2)nc(N2CCN(C(=O)CCCCCCCCCCNC(=O)[C@H](CCCCN)n3cc(C)nn3)CC2)n1	?	16µM	?	-	11µM
N#C/C(C(=O)Nc1ccc(Cl)cc1)=C(/S)Nc1ccccc1	-	11µM	-	-	11µM
Cc1cc(C)c(NS(=O)(=O)c2ccc3c(c2)NC(=O)C(C)C(=O)N3)c(C)c1 (stereo unspecified)	-	-	-	-	-
CN(CC(=O)Nc1ccc(C#N)cc1)Cc1ccc(Cl)cc1	?	-	-	-	-
CCOc1ccc(C(=O)NC2CC3CCCC(C2)N3CC(C)C)cc1 (stereo unspecified)	-	-	-	-	-
CC1CCN(C(=O)CN2C(=O)c3cccc4cccc(c34)C2=O)CC1	-	?	-	11.2µM	-
Brc1ccc2nc(-c3ccco3)c(CC3CCCCC3)n2c1	.	11µM	.	?	-
CCCCC(=O)N1C/C=C\C(c2ccc(OC)cc2)N(Cc2ccc(F)cc2)C(=O)C1Cc1ccccc1 (stereo unspecified)	23.1µM	?	-	.	-
CC1CCc2c(sc(NC(=O)c3ccccc3)c2C(=O)Nc2ccccc2)C1 (stereo unspecified)	-	-	-	-	-
CCOC(=O)c1c(C)[nH]c(C(=O)OC(C)C(=O)Nc2ccccc2OC)c1C (stereo unspecified)	15µM	?	-	-	-
CN(C)S(=O)(=O)c1cc(NC(=O)c2ccc(-n3ccnc3)c([N+](=O)[O-])c2)ccc1Cl	18.4µM	?	-	-	-
Cn1c(C(=O)N2CCN(c3cccc(C(F)(F)F)c3)CC2)cc2sccc21	26µM	?	-	-	-
CC(=O)c1ccc(NC(=O)c2cn(-c3ccccc3)nc2-c2ccncc2)cc1	-	-	-	-	-
Cc1cccc2sc(NC(=O)CCNS(=O)(=O)c3cccc4nonc34)nc12	-	?	-	-	20µM
COc1cccc(C2CC(c3ccc(Br)cc3)=NN2C(=O)c2ccncc2)c1OC (stereo unspecified)	18µM	?	-	-	-
CCOC(=O)N1CCC(N(C(=O)Nc2ccc(Cl)c(Cl)c2)C(C)CC)CC1 (stereo unspecified)	15µM	?	?	-	-
O=C1Nc2ccccc2/C1=C/C(=O)c1cccs1	-	?	-	-	14µM
CCN(CCN(C)C)C(=O)C1CCN(S(=O)(=O)c2c(C)noc2/C=C/c2ccccc2F)CC1	-	?	-	-	16µM!
O=C(Nc1cccc(C(F)(F)F)c1)C1Cc2c(-c3ccccc3)ccnc2O1 (stereo unspecified)	.	?	.	-[9.22 µM]	-
